Here are results for 34 compounds from ChEMBL document CHEMBL1961873, “Compounds: GSK PKIS; Assays: Nanosyn kinase panel” (2012).

For this experiment, the target named is Casein kinase I isoform gamma-2 (Homo sapiens) (UniProt P78368). The following applies: at 1 µM.
Casein kinase I isoform gamma-2 (Homo sapiens), sequence (P78368 whole entry, looked up, canonical isoform): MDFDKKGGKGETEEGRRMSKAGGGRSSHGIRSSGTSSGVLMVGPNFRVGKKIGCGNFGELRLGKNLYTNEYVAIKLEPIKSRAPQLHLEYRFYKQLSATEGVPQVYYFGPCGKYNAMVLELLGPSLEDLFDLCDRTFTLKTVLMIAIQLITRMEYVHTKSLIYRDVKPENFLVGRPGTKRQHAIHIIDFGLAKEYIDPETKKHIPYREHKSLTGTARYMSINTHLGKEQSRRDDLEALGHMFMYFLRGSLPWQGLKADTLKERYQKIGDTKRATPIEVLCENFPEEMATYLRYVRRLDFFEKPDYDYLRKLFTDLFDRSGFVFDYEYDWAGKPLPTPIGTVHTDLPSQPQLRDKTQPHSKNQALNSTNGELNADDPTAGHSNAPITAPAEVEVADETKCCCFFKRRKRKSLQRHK
The inhibition is the change of the read-out against control, counted positive when it falls. As to `NS(=O)(=O)c1ccc(N/N=C2\C(=O)Nc3ccc(C(=O)NCCCn4ccnc4)cc32)cc1`, the inhibition amounted to 9.42%.

Regarding `O=C(Nc1ccc(Oc2ccc3[nH]c(NC(=O)c4ccccc4)nc3c2)cc1)Nc1cc(C(F)(F)F)ccc1F`, the inhibition stood at 2.09%.

Regarding `COc1ccc2cc(-c3c(-c4ccncc4)nc(-c4ccc([S+](C)[O-])cc4C)n3C)ccc2c1` (centres undefined), the inhibition was -0.3%.

For `Cc1ccc(NC(=O)c2ccoc2)cc1-c1ccc(C(=O)NCC2CC2)cc1`, the inhibition amounted to 3.57%.

Regarding `C[C@@H](Oc1cc(-n2cnc3ccc(OC4CCN(C)CC4)cc32)sc1C(N)=O)c1ccccc1Cl`, the inhibition is -0.19%.

As to `CN(c1ccc(NC(=O)Nc2c(Cl)cccc2Cl)cc1)c1ccnc(Nc2cccc(CS(C)(=O)=O)c2)n1`, the inhibition came to 0.63%.

Consider `Fc1ccc(-c2ncn(C3CCNCC3)c2-c2ccnc(Oc3ccc(Oc4ccccc4)cc3)n2)cc1`, for which the inhibition stood at 14.6%.

`COc1cccc(/C=N/Nc2ncnc3c2cnn3-c2cccc(OC)c2)c1`: the inhibition was found to be 3.85%.

Consider `O=C(Nc1n[nH]c2nc(-c3ccc(O)cc3)c(Br)cc12)C1CC1`, for which the inhibition was 7.38%.

As to `COc1cc2ncn(-c3cc(OCc4ccccc4C(F)(F)F)c(C(C)=O)s3)c2cc1OC`, the inhibition was determined as 3.62%.

Turning to `Cc1ccc(C(=O)NC2CCC2)cc1-c1ccc(C(=O)NCC2CC2)cc1`, the inhibition is 2.95%.

For `COC(=O)Nc1nc2ccc(Sc3ccc(NC(=O)Nc4cc(C(F)(F)F)ccc4F)cc3)cc2[nH]1`, the inhibition amounted to 1.01%.

As to `COc1ccc(-c2ccc3c(NC(=O)C4CC4)n[nH]c3n2)cc1`, the inhibition came to 1.22%.

`Cc1ccc(C(=O)NC(C)C)cc1-c1ccc(C(=O)NCC2CC2)cc1`: the inhibition was -3.47%.

As for `O=C(Nc1n[nH]c2cc(-c3ccccc3)ccc12)C1CC1`, the inhibition was determined as 4.84%.

For the compound `CNC(=O)c1cncc(/C=C/c2c(C)cccc2C)c1`, the inhibition is -0.99%.

`C/C(Nc1ccc(S(N)(=O)=O)cc1)=C1/C(=O)Nc2ccccc21`: the inhibition amounted to 18.7%.

Take `NC(=O)c1ccc(Oc2nccc(-c3c(-c4ccc(F)cc4)ncn3C3CCNCC3)n2)cc1`: the inhibition worked out at 7.07%.

For `NC(=O)Cc1ccccc1Oc1nccc(-c2c(-c3ccc(F)cc3)ncn2C2CCNCC2)n1`, the inhibition turned out to be 10.5%.

Regarding `NCc1ccc(-n2c(-c3nonc3N)nc3cnccc32)cc1`, the inhibition was 7.87%.

With `O=C(Nc1n[nH]c2cc(-c3cc(F)ccc3F)ccc12)C1CC1`, the inhibition was determined as 3.38%.

For `NS(=O)(=O)c1ccc(N/N=C2\C(=O)Nc3ccc(-c4cnco4)cc32)cc1`, the inhibition was found to be 0.36%.

For the compound `N#Cc1ccc(Oc2nccc(-c3c(-c4ccc(F)cc4)ncn3C3CCNCC3)n2)cc1`, the inhibition was determined as 5.15%.

For `O=C(Nc1n[nH]c2nc(-c3ccco3)ccc12)C1CC1`, the inhibition turned out to be 1.22%.

In the case of `NS(=O)(=O)c1ccc(Nc2cc(-c3ccc(O)c(F)c3)n[nH]2)cc1`, the inhibition was found to be 2.15%.

For the compound `COc1cccc(-n2cnc3c(N/N=C/c4ccncc4)ncnc32)c1`, the inhibition is -5.36%.

`COc1cc(N2CCN(C(C)C)CC2)ccc1Nc1nc(Nc2ccc(F)cc2C(=O)NC[C@@H](O)CO)c2cc[nH]c2n1`: the inhibition was 15.6%.

For `Fc1ccc(-c2ncn(C3CCNCC3)c2-c2ccnc(Oc3ccc4c(c3)OCO4)n2)cc1`, the inhibition turned out to be 9.12%.

For `COc1cc(Nc2ncc(-c3ccccc3)o2)cc(OC)c1OC`, the inhibition was -0.69%.

For `Fc1ccc(-c2nc3n(c2-c2ccncc2)CCS3)cc1`, the inhibition was determined as 4.78%.

`COc1ccc(C2=C(N3CCc4ccccc43)C(=O)NC2=O)cc1`: the inhibition amounted to 4.63%.

As for `C[C@@H](Oc1cc(-n2cnc3ccc(OCC4CCN(C)CC4)cc32)sc1C(N)=O)c1ccccc1Cl`, the inhibition was determined as 7.87%.

Consider `O=C(NCC1CC1)c1ccc(-c2cccc(C(=O)NC3CC3)c2)cc1`, for which the inhibition worked out at 2.47%.

Turning to `Fc1ccc(-c2ncn(CCCN3CCOCC3)c2-c2ccncc2)cc1`, the inhibition amounted to 0.86%.
